# Screening data as filed in PubChem.
# Compounds with a hit are over-represented: about 19% of the library has one in this group of screens.
# IL-1B inflam inh: qHTS for Inhibitors of Inflammasome Signaling: IL-1-beta AlphaLISA Primary Screen. THP-1 LPS/ATP IL-1B secretion, AlphaLISA, 16 h; hits give low values. activity change, % at 57.5 µM. actives 4.7% (n = 360,000); in the data active means activity change below about -50%; inconclusive means mostly about -30% to -49%
#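 Secreted IL-1B measured by AlphaLISA bead assay after 16 h compound exposure of THP-1 cells; compounds (final up to 57.5 uM) added 1 h before LPS (250 ng/mL) and ATP (1.25 mM) stimulation; lower signal means less secretion.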
# TDP1 block: qHTS Assay for Inhibitors of Tyrosyl-DNA Phosphodiesterase (TDP1) | Potency, µM (doses to about 130 µM), for inactives: at the top dose activity change, negative = inhibition, most hits filed as inhibitors | Tyrosyl-DNA phosphodiesterase 1 (Homo sapiens), Q9NUW8 | recombinant TDP1, AlphaScreen DNA substrate cleavage | actives 0.28% (n = 350,000); further: potency means the concentration at half of the fitted maximal effect; nearly all actives have a fitted effect of over 40% in size
# Target sequence (Q9NUW8 whole entry, looked up): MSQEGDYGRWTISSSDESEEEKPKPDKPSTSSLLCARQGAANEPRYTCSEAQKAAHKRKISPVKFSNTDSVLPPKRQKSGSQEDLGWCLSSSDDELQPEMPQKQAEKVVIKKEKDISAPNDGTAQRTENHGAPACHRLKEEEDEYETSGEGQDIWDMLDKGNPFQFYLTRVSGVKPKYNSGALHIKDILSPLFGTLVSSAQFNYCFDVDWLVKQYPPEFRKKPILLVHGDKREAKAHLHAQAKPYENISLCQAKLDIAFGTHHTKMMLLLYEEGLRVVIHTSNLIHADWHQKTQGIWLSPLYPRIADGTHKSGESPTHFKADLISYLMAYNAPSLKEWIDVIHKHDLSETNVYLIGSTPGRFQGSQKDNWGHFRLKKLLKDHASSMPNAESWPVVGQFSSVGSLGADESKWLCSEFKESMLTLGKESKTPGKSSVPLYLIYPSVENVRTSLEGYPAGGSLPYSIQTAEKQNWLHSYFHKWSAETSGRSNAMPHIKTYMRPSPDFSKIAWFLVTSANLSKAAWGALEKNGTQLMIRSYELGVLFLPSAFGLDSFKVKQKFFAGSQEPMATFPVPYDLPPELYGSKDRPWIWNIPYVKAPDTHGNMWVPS
#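 Recombinant human Tdp1 (E. coli-expressed, 1 nM final) preincubated with compounds 15 min at room temperature, then 5'-biotin/3'-phosphotyrosine-FITC DNA substrate (15 nM final) added for 5 min. AlphaScreen beads (10 ug/ml final) added 10 min; cleavage lowers signal.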
# ELG1 DNA repair: qHTS screen for small molecules that inhibit ELG1-dependent DNA repair in human embryonic kidney (HEK293T) cells expressing luciferase-tagged ELG1. HEK293T ELG1-luciferase reporter, luminescence, 16 h; DNA damage induced by 5-fluorouridine. Potency, µM (top dose mostly 46.1 µM), for inactives: at the highest dose activity change, negative = inhibition, actives largely listed as inhibitors. actives 2.3% (n = 330,000). AID 504467, 2011; further: potency means the concentration at half of the fitted maximal effect; nearly all actives have a fitted effect of over 55% in size
#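 Step one: seed 2,000 cells per well. Step two: pin-transfer compound or DMSO alongside 5-fluorouridine. Step three: incubate 16 hr, 37 °C, 5% CO2. Step four: add ONE-Glo, wait 30 min, read luminescence.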
# DT40 TDP1 CPT: qHTS for Inhibitors of human tyrosyl-DNA phosphodiesterase 1 (TDP1): qHTS in cells in presence of CPT; actives 12% (n = 420,000); Potency, µM (top dose mostly 46.2 µM), for the others: top-dose activity change, negative = growth inhibition, hits mostly inhibitors; chicken DT40 Tdp1-/-;hTDP1 cells + 20 nM CPT, ATP luminescence, 48 h; AID 686979, 2013; further: potency means the concentration at half of the fitted maximal effect; nearly all actives have a fitted effect of over 55% in size
#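 Cell growth measured by CellTiter-Glo luminescence after a minimum 48 h, 37 C compound exposure with 20 nM CPT in Tdp1-knockout DT40 cells stably expressing hTDP1, seeded 400/well; qHTS titration format.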
# Giardia kill: Small Molecules that selectively kill Giardia lamblia: qHTS. Giardia lamblia trophozoite viability. activity change, % at 7.66 µM, hits read low. actives 0.15% (n = 340,000); in the data active means activity change below about -80%; inconclusive means between about -30% and that limit;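 further: parasites exposed to compound for two days anaerobically before the ATP read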
#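 Trophozoites 100 cells/well + cpd; 48 hrs, 37 deg C, anaerobic. ATPLite 1-Step added, 15-30 min RT, luminescence read (ATP-based viability).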
# TDP1 cell noCPT: qHTS for Inhibitors of human tyrosyl-DNA phosphodiesterase 1 (TDP1): qHTS in cells in absence of CPT; Potency, µM (series often up to 46.2 µM), inactives show at the highest dose activity change, negative = growth inhibition, usual class: inhibitors; DT40 Tdp1-/- hTDP1 cells, no CPT, ATP luminescence, 48 h; actives 15% (n = 420,000); further: potency means the concentration at half of the fitted maximal effect; nearly all actives have a fitted effect of over 55% in size
#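 Camptothecin absent (DMSO only). Human TDP1-complemented DT40 knockout cells, 400 cells/well, 37 °C for minimum 48 hr; ATP measured via CellTiter-Glo, 30 min dark incubation, luminescence.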
# Starred values were filed as active, the others as inactive; ? = inconclusive; . = not tested or not shown; [ ] = dose if it differs, or a comment. Unless noted, the call rests on the fitted dose curve; in most records, active means well fitted curve in the direction sought with a large enough effect; inconclusive means small, poorly fitted or top-dose-only effect, or another doubt; inactive means no such curve, though single readings can be large; an effect the other way counts as inactive or inconclusive. On the % scale 0 is the no-effect control and ±100 the full control effect.
SMILES,IL-1B inflam inh,TDP1 block,ELG1 DNA repair,DT40 TDP1 CPT,Giardia kill,TDP1 cell noCPT
COCCN1C(=O)C(C(=O)OC)CC2=C1CC(C)(C)CC2=O (stereo unspecified),12.4,.,.,-19.3%,-21.3,-10.9%
C[C@H](CO)N1C[C@H](C)[C@@H](CN(C)S(=O)(=O)c2ccccc2)Oc2c(NC(=O)C3CCCCC3)cccc2C1=O,12.5,1.6%,21.7%,?,-11.5,23.1µM*
Cc1ccc(NC(=O)Cn2c(=O)ccc3cc(S(=O)(=O)N4CCCC4)ccc32)cc1N(C)C,.,12.1%,.,?,.,?
CCC(CC)C(=O)Nc1cccc(-c2nc3cccnc3s2)c1C,.,3.9%,.,?,.,?
Cc1cccc(NC(=O)CCNS(=O)(=O)c2ccc3c(c2)CCN3C(=O)C2CC2)c1,.,2.2%,.,18.4µM*,.,20.6µM*
COc1ccc2cc(CNc3ccccc3)c(=O)n(CC(=O)Nc3ccc(C)cc3C)c2c1,.,8.5%,.,?,.,?
CCOCC(=O)N1CCc2ccccc21,51.0,6.8%,18.3%,-0.4%,-18.5,18.4µM*
Cc1ccc(C(=O)NCCN2C3=NC[C@H](C)N3C[C@H]2Cc2ccc(O)cc2)cc1Br,-19.8,6.4%,3.2%,20.6µM*,6.4,20.6µM*
CC1=C(C(=O)OC2CCCC2)C(c2c(F)cccc2Cl)CC(=O)N1 (stereo unspecified),.,2.5%,.,?,.,14.6µM*
COc1ccc(N(Cc2ccccc2)C(=O)c2ccccc2[N+](=O)[O-])cc1,-17.1,1.6%,?,?,-16.9,9.2µM*
CCn1cc(CNC(=O)c2cc(COc3ccc(F)cc3Cl)on2)cn1,-21.5,5.6%,17.9%,20.6µM*,-22.5,5.8µM*
Cc1cc(C)c2nc(N3C(=O)C(O)=C(C(=O)c4ccco4)C3c3ccco3)sc2c1 (stereo unspecified),26.1,-10.9%,-14.6%,?,-2.8,?
O=C(NNC(=O)c1cc(Br)ccc1O)c1csc(N2CCOCC2)n1,95.7,0.3%[56.1 µM],?,?,2.2,20.6µM*
O=C(CNc1cccc(Br)c1)Nc1ccc(S(=O)(=O)N2CCCCC2)cc1,-24.7,.,.,20.6µM*,.,?
COc1cc(=O)n2c(c1C(=O)NCc1ccco1)CCN(C(=O)c1c(F)ccc(F)c1F)CC2,.,.,.,26.2%,.,-11.6%
N#Cc1cc(-c2ccccc2)nc(Oc2ccccc2)n1,?,-0.6%,-19.9%,?,7.4,18.4µM*
CC(C)CN1CC(COCc2ccccc2)Oc2ccccc2S1(=O)=O (stereo unspecified),-17.2,-3.8%[56.1 µM],?,20.6µM*,5.6,?
Cc1cccc(N2CCN(c3nc4ccccc4c4nnc(C)n34)CC2)c1C,.,-5.0%,.,13µM*,.,11.6µM*
COc1ccc(S(=O)(=O)N2CCc3ccccc32)cc1C(=O)Nc1ccc(NC(C)=O)cc1,-10.3,-2.9%,-1.2%,?,9.4,?
Cc1cc(C)n(-c2nc3ccccc3nc2N2CCCC2)n1,10.6,-1.9%,-0.3%,-15.8%,1.6,-19.6%
COc1cccc(/C=N/N=C(\N)c2nonc2N)c1O,-22.1,2.5%,?,0.0065µM*,22.0,0.92µM*
CCOc1ccc(NS(=O)(=O)c2ccc(C(=O)N(C)CC(=O)Nc3ccc(OC)cc3)cc2)cc1,35.7,-0.6%,5.8%,13µM*,11.6,?
Cc1cc(OCc2cc(C(=O)N(C)CCc3cnn(C)c3)no2)cc(C)c1Cl,-58.7*,1.5%,?,13µM*,-26.3,20.6µM*
Cc1ccc(NC(=O)CCC(=O)N/N=C/c2ccc(O)cc2O)cc1,175.1,.,18.3µM*,14.6µM*,7.3,16.4µM*
N#Cc1ccc(Cn2c(-c3ccc(F)cc3)noc2=O)cc1,12.8,.,?,-20.9%,-27.7,-1.8%
SMILES,IL-1B inflam inh,TDP1 block,ELG1 DNA repair,DT40 TDP1 CPT,Giardia kill,TDP1 cell noCPT
CCOc1ccc(C2c3[nH]c4ccccc4c3CCN2C(=O)CCC2CCCC2)cc1 (stereo unspecified),.,5.4%,.,20.6µM*,.,18.4µM*
Cc1ccc2nc(-c3cccnc3)cc(C(=O)Nc3ccccc3[N+](=O)[O-])c2c1,-14.9,1.0%,-4.5%,?,4.2,?
Cc1cccc(OCC(=O)Nc2ccc(N3CCN(C(=O)c4ccco4)CC3)cc2)c1C,28.2,4.8%,-15.2%,?,-10.2,?
COc1cccc(N2CCN(CC(=O)c3c[nH]c4ccc(OC)cc34)CC2C)c1 (stereo unspecified),-1.9,7.2%,?,20.6µM*,-22.8,20.6µM*
CCN1C(=O)[C@@H]2Cc3c([nH]c4ccccc34)C(c3cc(OC)c(OC)c(OC)c3)N2C1=S (stereo partly specified),-17.8,.,?,?,2.8,?
Cc1ccc(C(=O)NCC(=O)N2CCc3ccccc3C2)cc1C,-6.0,.,8.8%,6.0%,9.4,?
C=CCNc1nc(N)c([N+](=O)[O-])c(NCCO)n1,40.5,.,?,17.3%,-21.2,4.2%
O=C(CCc1ccccc1)Nc1ccc(Cl)cn1,0.0,4.4%,?,5.8µM*,12.0,3.26µM*
COc1cccc(Nc2ncc3nc(CCc4ccccc4)c(=O)n(C)c3n2)c1,.,.,.,-3.9%,.,9.2%
Cc1ccc(S(C)(=O)=O)cc1C(=O)N1CC(C(N)=O)Oc2ccccc21 (stereo unspecified),17.3,.,-0.7%,-0.9%,-7.6,-1.1%
CCCOc1ccc(CSC(=N)N)cc1C(=O)OC,-57.4*,1.4%,-2.1%,?,18.9,?
O=C(CCc1ccccc1)N(Cc1cccnc1)c1nc2ccc(F)cc2s1,.,0.0%,.,-22.8%,.,-5.6%
COc1ccc(C(=O)O)cc1S(=O)(=O)Nc1ccccc1C(=O)NCc1ccc2c(c1)OCO2,2.1,-7.1%[56.1 µM],10.3%,-17.5%,4.4,12.2%
CCNC(=O)C1(C)CCN(Cc2cccc(C(F)(F)F)c2)C1 (stereo unspecified),0.0,.,.,-26.4%,.,-26.3%
Cc1cc(C2CC(=O)Nc3ccccc3S2)c(C)s1 (stereo unspecified),-2.6,1.3%,-5.6%,?,0.5,?
